Where “and” joins values, the source holds several entries; their conditions need not be identical. Equal entries are not always repeated. Out of some 360,000 compounds screened, about 3,100 (0.86%) were called active. The full list was thinned out, with actives kept by preference. Values without a mark were called inactive.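 How the source made its calls: active means inhibition or corrected inhibition above about 18%, plus a signal ratio from 0.5 to 1.5 (limit read from the data, passing the limit was not always enough); inactive means the rest.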

The target in this assay is Neuropilin-1 (Homo sapiens) (UniProt O14786). Description: modulators of CendR peptide binding to NRP-1, primary screen, biochemical, fluorescence polarization, uHTS (AID 602438). Particulars: FAM-RPARPAR peptide binding to NRP-1, fluorescence polarization; at 25 µM; active compounds read high. (In general: In fluorescence polarisation assays a small probe gives low polarisation when free and higher when bound to something large.)
Sequence of Neuropilin-1 (Homo sapiens) (O14786 whole entry, looked up): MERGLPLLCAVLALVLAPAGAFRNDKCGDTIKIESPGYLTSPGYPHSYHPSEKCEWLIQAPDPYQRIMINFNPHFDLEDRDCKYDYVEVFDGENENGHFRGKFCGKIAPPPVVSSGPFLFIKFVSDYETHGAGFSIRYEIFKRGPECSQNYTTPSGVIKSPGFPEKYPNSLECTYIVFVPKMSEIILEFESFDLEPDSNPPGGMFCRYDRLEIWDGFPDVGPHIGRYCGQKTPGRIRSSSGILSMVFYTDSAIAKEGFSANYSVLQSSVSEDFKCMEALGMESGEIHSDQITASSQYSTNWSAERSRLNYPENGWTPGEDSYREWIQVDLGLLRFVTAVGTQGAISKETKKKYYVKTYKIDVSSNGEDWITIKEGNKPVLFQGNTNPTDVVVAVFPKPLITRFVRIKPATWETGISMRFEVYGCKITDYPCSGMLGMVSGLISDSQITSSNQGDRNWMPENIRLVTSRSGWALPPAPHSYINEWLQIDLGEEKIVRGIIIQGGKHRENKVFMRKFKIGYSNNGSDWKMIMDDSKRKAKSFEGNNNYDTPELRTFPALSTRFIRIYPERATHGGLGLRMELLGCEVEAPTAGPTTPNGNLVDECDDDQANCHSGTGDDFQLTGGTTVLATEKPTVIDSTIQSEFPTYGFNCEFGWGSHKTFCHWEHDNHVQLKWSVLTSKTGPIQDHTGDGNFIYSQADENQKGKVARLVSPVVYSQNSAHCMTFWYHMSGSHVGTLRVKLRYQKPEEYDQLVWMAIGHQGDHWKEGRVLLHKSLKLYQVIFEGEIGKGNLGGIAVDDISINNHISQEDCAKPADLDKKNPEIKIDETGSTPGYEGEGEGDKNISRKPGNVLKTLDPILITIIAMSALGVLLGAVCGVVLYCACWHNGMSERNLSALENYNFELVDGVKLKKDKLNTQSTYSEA
For `O=C(CN(C(=O)c1csnn1)c1ccc(Br)cc1)NC1CCCC1`, the inhibition was 3.2%.
As to `O=[N+]([O-])c1ccc(CN2CC(N3CCC(c4ccccc4)CC3)CS2(=O)=O)cc1` (stereo not drawn), the inhibition was 11.5%.
On to `Cc1cccc(N2CCN(C(=O)c3cnn4c(C(F)F)cc(-c5ccccc5)nc34)CC2)c1C`, for which the inhibition is 3.9%.
The value for `CCc1ccnc(NC(=O)Nc2ccc(OCc3ccccc3)cc2)c1` was 2.7%.
Consider `Cc1cc(=O)oc2c(C)c(OCC(=O)NCCc3ccc(S(N)(=O)=O)cc3)ccc12`, for which the inhibition was -18.3%.
The value for `CCOC(=O)C1=C(N)N2C(=O)C(C)SC2=C(C(=O)OCC)C1c1cc(OC)c(OC)c(OC)c1` (stereo not drawn) was 6.5%; that for `O=C1C2C3C=CC(C3)C2C(=O)N1c1ccc(-c2nc3ccccc3c(=O)o2)cc1` (stereo not drawn) was 0.6%.
As for `O=C(O)C(c1ccccc1)C1(O)CCCCC1` (stereo not drawn), the figure is -0.6%.
`CN(C)CCCNC(=O)c1cc(C(=O)Cc2ccc(Cl)cc2)c[nH]1`: the inhibition is 3.7%.
As for `Cc1nnc(CN(C)Cc2cn[nH]c2-c2ccc(-c3ccccc3)cc2)o1`, the figure is -2.9%; as for `CCOC(=O)C1(C)CCCN(C(=O)c2ccc(F)c(Cl)c2)C1` (stereo not drawn), 16.4%.
As for `CC(NC(=O)COC(=O)Cn1cc(C(F)(F)F)ccc1=O)c1ccccc1` (stereo not drawn), the figure is -13.9%; as for `Cc1cccc(OCC(=O)NC2CC(C)(C)NC(C)(C)C2)c1`, -1.1%.
The value for `COc1ccccc1-c1nnc2n1N=C(c1ccc(OC(F)F)c(OCC3CC3)c1)CS2` was 18.8% (active); that for `CCc1[nH]nc(C(=O)N2CCCC(CNS(=O)(=O)c3cccs3)C2)c1C` (stereo not drawn) was 3.8%; that for `CNS(=O)(=O)c1cnccc1N1CCN(c2cccc(C)c2)CC1` was -5.1%.
On to `COC(=O)c1cc(OCC(=O)NC2CCCc3ccccc32)cc(C(=O)OC)c1` (stereo not drawn), for which the inhibition was 11.6%.
For the compound `O=C(NCCCc1ccccc1)C1CCC(=O)N(CCc2ccc(Cl)cc2)C1` (stereo not drawn), the inhibition was 8.8%.
In the case of `Cc1ccc(-c2noc(C3CCCN(C(=O)c4cccc(Cl)c4)C3)n2)o1` (stereo not drawn), the inhibition was 3.6%.
In the case of `CCOC(=O)c1cccnc1NC(=O)c1ccncc1`, the inhibition is -9.5%.
With `CC(C)(C)C(=O)c1cnc(Nc2ccccc2)s1`, the inhibition is 37.4% (active).
`CC1CCCN(C(=O)c2ccc3c(c2)C(=O)N(CCC2=CCCCC2)C3=O)C1` (stereo not drawn): the inhibition is 9.2%.
The value for `CC1Cc2ccccc2N1CC(=O)Nc1ccc(S(N)(=O)=O)cc1` (stereo not drawn) was 3.7%; that for `O=C1CCC/C=C/C[C@@H](CC(=O)N(CCO)Cc2ccccc2)C(=O)NC[C@H](c2ccccc2)O1` was 4.9%; that for `Cc1ccc(S(=O)(=O)/N=C2\C=C(NS(=O)(=O)c3ccc(C)cc3)C(=O)c3ccccc32)cc1` was 24.8%.
The value for `Cc1ccccc1NC(=O)CSc1ccc2nnc(-c3ccccn3)n2n1` was 8.8%.
The value for `CC1CCN(S(=O)(=O)c2ccc(S(=O)(=O)NCc3ccco3)cc2)CC1` was 8.7%; that for `COc1ccc(CNC(=O)[C@H](Cc2c[nH]c3ccccc23)NC(C)=O)cc1OC` was -6.3%; that for `COc1ccc(CN2[C@@H](CC(=O)O)c3cc(F)ccc3S2(=O)=O)cc1` was 26.2% (active).
As for `Cc1ccc(CN(CC(=O)NC2CCCCC2)C(=O)c2csnn2)cc1`, the inhibition was 24.5% (active).
As for `N#CCCN(CCC#N)c1nnc(-c2ccccc2)s1`, the figure is 0.8%; as for `O=C(CSCc1c(F)cccc1Cl)NCC1CCCO1` (stereo not drawn), -9.5%.
The value for `COc1cccc(/C=N/NC(=O)C(=O)N2CCCC2)c1` was -7.9%; that for `O=S(=O)(c1ccc(Br)cc1)c1nc(-c2ccccc2)oc1N1CCOCC1` was 0.9%; that for `CC1C(C)N(C(=O)CCl)c2ccccc2N1C(=O)CCl` (stereo not drawn) was 27.7% (active).
As for `Cc1ccc(S(=O)(=O)NC(C)C(=O)NCc2ccc(Cl)cc2)cc1` (stereo not drawn), the figure is -8.1%; as for `COCn1c(C(O)c2ccccc2)cc2ccccc21` (stereo not drawn), 8.1%.
Turning to `CCC(C(=O)OC)n1cnc2scc(-c3ccc(C)cc3)c2c1=O` (stereo not drawn), the inhibition was 91.3% (active).
As for `Cc1nc(-c2ccc(F)cc2)c(CC(=O)N(C)CC(=O)Nc2c(C)cccc2C)s1`, the figure is -11.9%.
As to `CCOC(=O)N1CCC(N(CCOC)C(=O)Nc2ccc(C)c(C)c2)CC1`, the inhibition is -9.1%.
`Cc1cc(C(C)(C)C)cc(S(=O)(=O)Nc2ccc(C(=O)O)cc2)c1C`: the inhibition is 7.7%.
As for `CCN(CC(=O)Nc1c(F)cccc1F)C(=O)c1ccc(-c2ccccc2)cc1`, the figure is 4.3%; as for `COC(=O)c1c(CCl)noc1C(=O)NC(C)C`, 28.8% (active); as for `COc1ccc(CNC(=O)C2CCN(S(C)(=O)=O)CC2)cc1`, -11.1%.
Turning to `COc1ccc(S(=O)(=O)NC(C)C(=O)NCc2ccncc2)cc1Cl` (stereo not drawn), the inhibition is 22.5% (active).
`CCCCn1nnnc1C(c1cc2ccccc2o1)N(C)Cc1ccc(Cl)c(Cl)c1` (stereo not drawn): the inhibition was 26.3% (active).
Turning to `Cc1ccc(S(=O)(=O)N(C)c2ccc(OCC(=O)OCc3ccc(C#N)cc3)cc2)cc1`, the inhibition is -6.5%.
For `COc1ccc(CN2C(CC(=O)Nc3cccnc3)c3ccc(C(F)(F)F)cc3S2(=O)=O)cc1` (stereo not drawn), the inhibition was 0.3%.
Consider `Cc1noc(C)c1CSCC(=O)Nc1ccc(Br)cc1Cl`, for which the inhibition is 12.2%.
As to `Cc1csc(=O)n1CCC(=O)OCC(=O)NNC(=O)c1ccc(Br)cc1`, the inhibition was -1.9%.
Turning to `COc1cccc(NC(=O)C2(C)CCN2C(=O)CCC2CCCC2)c1` (stereo not drawn), the inhibition was -6.9%.
On to `COCCOC(=O)C1=C(C)Nc2nc(C)nn2C1c1ccccc1` (stereo not drawn), for which the inhibition is 36.8% (active).
Turning to `Cc1ccc(Cl)cc1N1CCN(C(=O)c2cccc3c(=O)c(C)c(-c4ccccc4)oc23)CC1`, the inhibition is 31% (active).
As to `CCOCCC(=O)Nc1ccc2c(c1)c(=O)n(C)n2-c1ccc2ccccc2c1`, the inhibition was -1.8%.
For `Cc1ccc(F)c(S(=O)(=O)NC(=O)C2(C)CCN2C(=O)CCc2cccs2)c1` (stereo not drawn), the inhibition was 0.1%.
In the case of `CC1(C)SC2C(NC(=O)COc3ccccc3)C(=O)N2C1C(=O)O` (stereo not drawn), the inhibition was -22.6% and -10.8%.
For the compound `COc1cccc2c(O)cc(=O)n(C)c12`, the inhibition was 19.9% (active).
The value for `CC(OC(=O)c1cccc(S(=O)(=O)N2CCOCC2)c1)C(=O)NCC1CCCCC1` (stereo not drawn) was 8.2%.

For orientation: inhibition means the drop in the measured response relative to a control, in per cent.

The values are drawn from PubChem BioAssay AID602438 (Sanford-Burnham Center for Chemical Genomics, 2012).
